Source: PubChem
Hits are enriched below; roughly 4.2% of the tested compounds scored in any of these assays.
NALP1 inh: inhibitors of NALP1 inflammasome in yeast | S. cerevisiae NALP1/ASC/caspase-1 growth, X-gal OD620, 72 h | 280,000 tested, 0.61% active | inhibition, % at 10 µM | AID 2071; in the data active = inhibition mostly above about 24%, no sharp cut-off; inactive = mostly below about 32%
tim10-1 inh: growth inhibitors of tim10-1 mutant yeast | S. cerevisiae tim10-1 ts strain growth, BacTiter-Glo, 24 h | inhibition, % at 20 µM | 330,000 tested, 2.2% active;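 active = inhibition of at least 40%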;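 also: mutant grown at 25 °C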
V-ATPase pHluor: yeast V-ATPase proton transport regulation by pHLuorin | S. cerevisiae, pHLuorin cytosolic pH fluorescence | response, % at 10 µM | 350,000 tested, 0.37% active | AID 504577; in the data active = response mostly above about 7.3%, no sharp cut-off; inactive = mostly below about 5.4%; also: actives read high
TIM10 inh: growth inhibitors of TIM10 yeast strain; S. cerevisiae TIM10 strain growth, BacTiter-Glo luminescence, 24 h; inhibition, % at 10 µM; 330,000 tested, 1.4% active;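 active = inhibition of 40% or more at the single tested concentration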;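 also: wild-type TIM10 isogenic control strain grown at permissive 25 °C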
tim23-1 inh: tim23-1 yeast growth inhibition | S. cerevisiae tim23-1 growth, BacTiter-Glo luminescence, 24 h | inhibition, % at 20 µM | 330,000 tested, 1.3% active;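 active = growth inhibition of the mutant yeast at or above 50%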;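 also: temperature-sensitive mutant grown at 25 °C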
NLRP3 yeast inh: inhibitors of NALP3 inflammasome in yeast | AID 2825 | inhibition, % at 10 µM | Yeast reconstituted NLRP3/ASC/caspase-1, beta-gal luminescence, 24 h | 330,000 tested, 0.39% active;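 active = inhibition of 50% or more; inactive = inhibition below 50%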
NALP3 confirm: confirmation of NALP3 inhibitors in yeast | 1,300 tested, 81% active | inhibition, % at 10 µM | yeast expressing human NALP3, luminescence | shares compounds with NLRP3 yeast inh; in the data active = inhibition above about 48%
Casp1-ASC yeast: caspase-1-ASC yeast counter-screen hit. shares compounds with NLRP3 yeast inh. yeast expressing Caspase-1-ASC, luminescence counter screen. inhibition, % at 10 µM. 1,000 tested, 66% active. AID 488784
NALP3 retest: retest-confirmed inhibitor of NALP3 in yeast | 1,000 tested, 53% active | shares compounds with NLRP3 yeast inh | yeast expressing human NALP3, luminescence read-out | inhibition, % at 10 µM
Of the large screens only hits and unclear results are named; the others gave an inactive call (follow-up assays come after a bar, where shown). Rule as the data show it, unless noted: active = inhibition above about 50%; inactive = the rest.

COc1cccc(CN(C)C(=O)c2csc3c2CCCC3)c1OC	NLRP3 yeast inh 51 | NALP3 confirm inactive | Casp1-ASC yeast 50 | NALP3 retest inactive
CCOP(=O)(OCC)c1ccc2c(c1)C(=O)c1ccccc1CC2	none (no result: NALP1 inh)
COc1ccc2nc(C)cc(N/N=C/c3cccc(OC)c3O)c2c1	none
Cc1ccc(-c2nc(S(=O)(=O)c3ccc(C)cc3)c(N(C)C)o2)cc1	NLRP3 yeast inh 71 | NALP3 confirm 66 | Casp1-ASC yeast 82 | NALP3 retest 62
O=C1NCC2=C1C(c1ccc(Br)cc1)Nc1ccccc1N2 (configuration not stated)	NLRP3 yeast inh 52 | NALP3 confirm 63 | Casp1-ASC yeast inactive | NALP3 retest inactive
CC(C)NC(=O)c1c(O)c2ccccc2[nH]c1=O	NLRP3 yeast inh 54 | NALP3 confirm 72 | Casp1-ASC yeast inactive | NALP3 retest 53
O=C(NCc1cccc2[nH]ccc12)C1CCC(=O)N(CCc2ccccc2)C1 (configuration not stated)	none
O=C(/C=C/c1ccccc1)c1ccc2c(c1)OCO2	NLRP3 yeast inh 53 | NALP3 confirm inactive | Casp1-ASC yeast inactive | NALP3 retest inactive
O=[N+]([O-])c1ccc(-c2cn(-c3ccccc3F)c(=S)[nH]2)cc1	none
CCCNC(=O)c1nn2cc(Br)cnc2c1Br	none
O=C(CSC(=S)N1CCCCC1)c1ccccc1	NLRP3 yeast inh 60.2 | NALP3 confirm 73.5 | Casp1-ASC yeast 69.7 | NALP3 retest 55.8
CC1(C)[C@@H](O)CC[C@]2(C)C3C(O)C=C4[C@H]5C[C@@](C)(CO)CC[C@]5(C)CC[C@]4(C)[C@]3(C)CC[C@@H]12 (some centres not stated)	NLRP3 yeast inh 62.4 (no result: NALP1 inh) | NALP3 confirm 70.0 | Casp1-ASC yeast 63.8 | NALP3 retest 50.3
Cc1cccc(NC(=O)CSCC(=O)N(CCC(C)C)c2c(N)n(Cc3ccccc3)c(=O)[nH]c2=O)c1	none (no result: NALP1 inh)
Cc1ccc2sc(N(CCCN(C)C)C(=O)CCS(=O)(=O)c3ccccc3)nc2c1C	NALP1 inh 84.1, NLRP3 yeast inh 53.5 | NALP3 confirm 76.6 | Casp1-ASC yeast 65.5 | NALP3 retest 53.9
Cc1c(C(=O)Nc2cccc(F)c2)cnn1-c1ccccc1	NLRP3 yeast inh 55 | NALP3 confirm 72 | Casp1-ASC yeast 71 | NALP3 retest 64
Cc1c(C(=O)N2CCN(C(=O)c3ccco3)CC2)sc2nc(-c3ccc(F)cc3)cn12	none (no result: NALP1 inh)
CN(C)c1ncc(CN2CCC(CO)(CCCc3ccccc3)CC2)s1	NLRP3 yeast inh 70.0 | NALP3 confirm inactive
CCc1ccc(OCC(=O)NCc2ccco2)c(Br)c1	NLRP3 yeast inh 51 | NALP3 confirm inactive | Casp1-ASC yeast inactive | NALP3 retest inactive
O=C(C1CCN(S(=O)(=O)c2cccc3nsnc23)CC1)N1CCCCC1	none
COc1ccccc1NC(=O)Nc1cccc(C)n1	NLRP3 yeast inh 66.3 | NALP3 confirm 73.7 | Casp1-ASC yeast 55.4 | NALP3 retest 59.9
Cc1ccc(C)c(-n2nnnc2Sc2nnnn2-c2ccccc2)c1	NLRP3 yeast inh 58.3 (no result: NALP1 inh) | NALP3 confirm 74.2 | Casp1-ASC yeast 72.7 | NALP3 retest 62.3
COc1ccccc1-c1nnc2sc(-c3cc4ccccc4o3)nn12	NLRP3 yeast inh 59 | NALP3 confirm 70
Cn1ccsc1=NC(=O)c1ccc(Cl)c([N+](=O)[O-])c1	none
COc1ccc2nc(N3C(=O)CNC3=S)sc2c1	NLRP3 yeast inh 67 (no result: NALP1 inh) | NALP3 confirm inactive
CCCCNC(=O)Oc1c(Br)cc2sc(=O)oc2c1Br	NLRP3 yeast inh 72 (no result: NALP1 inh, V-ATPase pHluor) | NALP3 confirm 62
CCOc1ccc2nc(NC(=O)c3ccccn3)sc2c1	none (no result: NALP1 inh)
CCOC(=O)c1cn2c(C)cccc2n1	none
CN=c1oc2ccc(Cl)cc2cc1C(N)=O	NLRP3 yeast inh 51.5 | NALP3 confirm inactive | Casp1-ASC yeast inactive | NALP3 retest inactive
c1ccc(C2Nc3ccccc3C3OCCCC23)cc1 (configuration not stated)	NLRP3 yeast inh 62 | NALP3 confirm 54 | Casp1-ASC yeast inactive | NALP3 retest 58
COc1ccc(/C=N/N2CCN(Cc3ccc(C)cc3)CC2)cc1Br	none
CC(C)N(C)CCOC(=O)C1COc2ccccc2O1 (configuration not stated)	none
CCCN(C(=O)CCSc1ccc(F)cc1)c1c(N)n(Cc2ccccc2)c(=O)[nH]c1=O	none
